A selection: hits, their analogues and other compounds. The true share with any hit is near 28%.
CYP2C9 activ – activators of human CYP2C9; activation factor at 5 µM; recombinant CYP2C9, luciferin-H conversion, luminescence; active compounds read high; factor 1 = untreated enzyme, 0 = blocked; P11712; AID 1024; 96,000 tested, 1.4% active;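 active = activation factor of 2 or more for CYP2C9 at a 5 µM dose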;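 note: 0 = sulfaphenazole-blocked wells and 1 = vehicle-only wells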
Mac1 fbg enh – enhancers of human CD11b/CD18 binding to fibrinogen; activation, % at 10 µM; K562 CD11b/CD18 adhesion to fibrinogen, ATPlite luminescence; P05107+P11215; 93,000 tested, 0.07% active; AID 1499;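 active = 10 µM primary screen giving 50% or more activity, confirmed by 40% or more on retest at that dose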
CYP2C19 inhib – human CYP2C19 inhibition; P33261; CYP2C19 Supersomes, luciferin-H EGE luminescence, 30 min; inhibition, % at 5 µM; 96,000 tested, 21% active; AID 778;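 active = CYP2C19 inhibition above a set limit at 5 µM in the primary screen, cut at about 50% in these data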;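 note: plate controls were negative control wells for no effect and 2.5 mM tranylcypromine positive control for full effect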
Target sequence (P33261 whole entry, looked up): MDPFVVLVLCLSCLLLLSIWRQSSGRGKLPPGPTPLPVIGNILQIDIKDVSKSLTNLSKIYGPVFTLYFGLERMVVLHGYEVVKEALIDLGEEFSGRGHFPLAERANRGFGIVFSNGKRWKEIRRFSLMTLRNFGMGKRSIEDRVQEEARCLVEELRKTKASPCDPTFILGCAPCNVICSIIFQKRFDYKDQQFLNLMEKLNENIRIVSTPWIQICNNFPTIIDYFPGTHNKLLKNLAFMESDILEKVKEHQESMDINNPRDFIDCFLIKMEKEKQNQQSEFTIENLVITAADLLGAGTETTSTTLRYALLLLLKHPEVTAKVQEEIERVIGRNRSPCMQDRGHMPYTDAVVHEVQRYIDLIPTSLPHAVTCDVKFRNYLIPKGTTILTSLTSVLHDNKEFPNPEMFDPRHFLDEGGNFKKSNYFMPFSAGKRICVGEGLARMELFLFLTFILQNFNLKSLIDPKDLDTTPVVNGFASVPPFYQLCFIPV
CYP2C9 inh – blocks human cytochrome P450 2C9. P11712. inhibition, % at 5 µM. AID 777. 96,000 tested, 20% active. CYP2C9 Supersomes, luciferin-H conversion, luminescence;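 active = blocking of liver enzyme CYP2C9 beyond about 50% at 5 µM, limit read from the data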
CYP2C19 act – cytochrome P450 2C19 (human) activation | P33261 | recombinant CYP2C19, luciferin-H EGE luminescence; active compounds read high; 0 = fully inhibited enzyme, 1 = untreated enzyme | activation factor at 5 µM | 96,000 tested, under 10 active;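 active = activation factor of at least 2 at 5 µM in the primary screen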;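 note: 0 = wells with 2.5 mM tranylcypromine and 1 = vehicle-only wells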
Mac1 fbg inh – CD11b/CD18-fibrinogen binding inhibition | P05107+P11215 | K562 CD11b/CD18 adhesion to fibrinogen, ATPlite luminescence; Mn2+ added to activate the integrin | inhibition, % at 10 µM | 93,000 tested, 0.54% active;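 active = primary inhibition of 50% or more at 10 µM, then 40% or more on retest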
An asterisk follows results filed as active.

How did Cc1ccc(S(=O)(=O)N(CC(=O)N2CCCCCC2)c2ccccc2)cc1 do in these assays?
CYP2C9 activ: 0.7; Mac1 fbg enh: -1; CYP2C19 inhib: 12; CYP2C9 inh: 32; CYP2C19 act: 0.9; Mac1 fbg inh: -6

How did O=C(C1CCCN(S(=O)(=O)c2cccnc2)C1)N1CCn2c1nc1ccccc12 (stereo not drawn) do in these assays?
CYP2C9 activ: 0.9; Mac1 fbg enh: -2; CYP2C19 inhib: -4; CYP2C9 inh: 6; CYP2C19 act: 1; Mac1 fbg inh: 19

What do the screens show for `Clc1ccc(-c2nnc3ccccn23)cc1`?
CYP2C9 activ: 1.3; Mac1 fbg enh: -2; CYP2C19 inhib: -13; CYP2C9 inh: -27; CYP2C19 act: 1.1; Mac1 fbg inh: -4

How did COc1cc(C2Nc3cccc4cccc(c34)N2)ccc1OC(C)=O do in these assays?
CYP2C9 activ: 0.9; Mac1 fbg enh: 58; CYP2C19 inhib: 47; CYP2C9 inh: 12; CYP2C19 act: 0.5; Mac1 fbg inh: 0

How did CC(C)COc1ccc2[nH]c3c(c2c1)CCCC3=O do in these assays?
CYP2C9 activ: 1; Mac1 fbg enh: 6; CYP2C19 inhib: 12; CYP2C9 inh: -1; CYP2C19 act: 0.9; Mac1 fbg inh: -14

How did CCOc1ccccc1NC(=O)CCC(=O)O do in these assays?
CYP2C9 activ: 0.8; CYP2C19 inhib: 22; CYP2C9 inh: 21; CYP2C19 act: 0.8

What do the screens show for `CCn1cc(C(C)NC(=O)COc2ccc(Cl)cc2C)c(C)n1` (stereo not drawn)?
CYP2C9 activ: 0.2; Mac1 fbg enh: 8; CYP2C19 inhib: 62*; CYP2C9 inh: 82*; CYP2C19 act: 0.4; Mac1 fbg inh: 6

What do the screens show for `Cc1cc(C)n(C(=O)CN2C(=O)COc3ccccc32)n1`?
CYP2C9 activ: 0.4; Mac1 fbg enh: -3; CYP2C19 inhib: 80*; CYP2C9 inh: 57*; CYP2C19 act: 0.2; Mac1 fbg inh: 0

Results for O=C(CCc1nc(-c2ccccc2)no1)NCc1cccnc1 ?
CYP2C9 activ: 0.5; Mac1 fbg enh: -2; CYP2C19 inhib: 2; CYP2C9 inh: 51*; CYP2C19 act: 1; Mac1 fbg inh: -8

Results for O=C(CSc1nnc(-c2ccncc2)n1Cc1ccccc1)NCCc1ccccc1 ?
CYP2C9 activ: 0.4; Mac1 fbg enh: -2; CYP2C19 inhib: 71*; CYP2C9 inh: 63*; CYP2C19 act: 0.3; Mac1 fbg inh: -9

Results for COc1cc(C)c(S(=O)(=O)NCc2cccs2)cc1C ?
CYP2C9 activ: 0.3; Mac1 fbg enh: -2; CYP2C19 inhib: 99*; CYP2C9 inh: 66*; CYP2C19 act: 0; Mac1 fbg inh: 13

What do the screens show for `CC(C(=O)Nc1ccc(Cl)cc1)c1ncc(C(F)(F)F)cc1Cl` (stereo not drawn)?
CYP2C9 activ: 0.6; Mac1 fbg enh: 7; CYP2C19 inhib: 94*; CYP2C9 inh: 39; CYP2C19 act: 0.1; Mac1 fbg inh: 4

What do the screens show for `OC1(c2ccccc2F)CCN(Cc2nnc(-c3ccccc3)o2)CC1`?
CYP2C9 activ: 0.6; Mac1 fbg enh: 3; CYP2C19 inhib: 16; CYP2C9 inh: 37; CYP2C19 act: 0.8; Mac1 fbg inh: -20

Results for CCCN(CCC)S(=O)(=O)c1ccc(C(=O)N2CCCc3ccccc32)cc1 ?
CYP2C9 activ: 0.1; Mac1 fbg enh: -2; CYP2C19 inhib: 21; CYP2C9 inh: 86*; CYP2C19 act: 0.8; Mac1 fbg inh: -8

Results for FC(F)(F)c1nnc2c(Sc3ccccc3)nc3ccc(Cl)cc3n12 ?
CYP2C9 activ: 0.7; CYP2C19 inhib: 50*; CYP2C9 inh: 26; CYP2C19 act: 0.5

How did Cc1ccc2nc3c(nc2c1)-c1ccccc1C3=O do in these assays?
CYP2C9 activ: 1; Mac1 fbg enh: 4; CYP2C19 inhib: -7; CYP2C9 inh: 4; CYP2C19 act: 1.1; Mac1 fbg inh: -4

Results for CCOc1ccc(CCNC(=O)C(C)n2nc(C)n3c(cc4occc43)c2=O)cc1OCC (stereo not drawn) ?
CYP2C9 activ: 0.4; Mac1 fbg enh: -4; CYP2C19 inhib: 27; CYP2C9 inh: 62*; CYP2C19 act: 0.7; Mac1 fbg inh: 2

What do the screens show for `Cc1cc2nc(N)sc2cc1[N+](=O)[O-]`?
CYP2C9 activ: 1; Mac1 fbg enh: -1; CYP2C19 inhib: -3; CYP2C9 inh: 1; CYP2C19 act: 1; Mac1 fbg inh: -8

What do the screens show for `O=C(Cn1nnc2ccccc21)NC1CCCCC1`?
CYP2C9 activ: 1; Mac1 fbg enh: -2; CYP2C19 inhib: 55*; CYP2C9 inh: -1; CYP2C19 act: 0.5; Mac1 fbg inh: -9

How did COc1ccc(N(CC(=O)Nc2ccccc2C(=O)NCc2ccco2)S(C)(=O)=O)cc1 do in these assays?
CYP2C9 activ: 0.2; Mac1 fbg enh: 1; CYP2C19 inhib: 36; CYP2C9 inh: 84*; CYP2C19 act: 0.6; Mac1 fbg inh: -22

What do the screens show for `Cc1ccc(-c2noc(C3CCCN(C(=O)c4ccccc4)C3)n2)o1` (stereo not drawn)?
CYP2C9 activ: 0.8; Mac1 fbg enh: 6; CYP2C19 inhib: 13; CYP2C9 inh: 24; CYP2C19 act: 0.9; Mac1 fbg inh: -21

Results for O=C(c1ccc(Cl)cc1)c1cnc2ccccn12 ?
CYP2C9 activ: 1; Mac1 fbg enh: -2; CYP2C19 inhib: -7; CYP2C9 inh: 0; CYP2C19 act: 1.1; Mac1 fbg inh: 7

How did CSc1cccc(NC(=O)CSc2ccc(Cl)cc2)c1 do in these assays?
CYP2C9 activ: 1; Mac1 fbg enh: 1; CYP2C19 inhib: 61*; CYP2C9 inh: 5; CYP2C19 act: 0.4; Mac1 fbg inh: 17

What do the screens show for `COC(=O)c1ccc(NC(=O)CCNS(=O)(=O)c2cccc3nonc23)cc1`?
CYP2C9 activ: 0.7; Mac1 fbg enh: 0; CYP2C19 inhib: 72*; CYP2C9 inh: 26; CYP2C19 act: 0.3; Mac1 fbg inh: 5

Results for COc1ccccc1Cc1nc(-c2ccc(Br)o2)no1 ?
CYP2C9 activ: 0.7; Mac1 fbg enh: 0; CYP2C19 inhib: 90*; CYP2C9 inh: 32; CYP2C19 act: 0.1; Mac1 fbg inh: -1

What do the screens show for `O=C(c1ccccc1)c1ccc2nc[nH]c2c1`?
CYP2C9 activ: 0.6; Mac1 fbg enh: -2; CYP2C19 inhib: 57*; CYP2C9 inh: 40; CYP2C19 act: 0.4; Mac1 fbg inh: -1

Results for Cc1cc(SCC(=O)N/N=C/c2ccc(O)cc2O)c(C)cc1Br ?
CYP2C9 activ: 0.7; Mac1 fbg enh: -4; CYP2C19 inhib: -9; CYP2C9 inh: 33; CYP2C19 act: 1.1; Mac1 fbg inh: 19

High-throughput results (PubChem)
